Data from PubChem BioAssay AID1159580 (chemical genetic matrix, 2015).
Among all 5,500 compounds or so, about 2,000 (36%) were called active. Not shown: some 18% with an inconclusive outcome. Cut-off read from the data, not from the text of the source: active = normalized growth mostly below about 0.91 (no sharp cut-off); inconclusive = no clear call, values can overlap the other calls; inactive = mostly above about 0.92. The list shows a part of the results.

Experiment: chemical genetic growth profiling, strain panel (AID 1159580);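 note: tested at 20 µM; growth read once vehicle control cultures reached saturation at 30 °C; 1 = growth at the plate median or of vehicle wells; lower values mean less growth of the strain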
Conditions: S. cerevisiae deletion strains, growth OD

Measured: normalized growth

CCN(CC)C(=O)c1ccc(O)c(OC)c1
inactive: locus YAL013W, strain DEP1, hits give low values 1.01 | locus YAL040C, strain CLN3, hits give low values 1.05 | locus YCL061C, strain MRC1 (second series), hits give low values 1 | locus YDR363W, strain ESC2, hits give low values 1.01 | locus YER002W, strain NOP16, hits give low values 1.03 | locus YHR030C, strain SLT2, hits give low values 0.964 | locus YHR079C, strain IRE1, hits give low values 0.997 | locus YJL095W, strain BCK1, hits give low values 1 | locus YJR066W, strain TOR1, hits give low values 0.957 | locus YLR113W, strain HOG1, hits give low values 0.99 | locus YNL175C, strain NOP13, hits give low values 1.01 | locus YNL183C, strain NPR1, hits give low values 0.938 | locus YNL197C, strain WHI3, hits give low values 0.999 | locus YNL224C, strain SQS1, hits give low values 1.01 | locus YNL322C, strain KRE1, hits give low values 1.03 | locus YOR083W, strain WHI5 (second series), hits give low values 1.01 | locus YOR231W, strain MKK1, hits give low values 0.985 | locus YPL256C, strain CLN2, hits give low values 0.975
